Potency and max response data for 13 molecules are collected here from PubChem BioAssay (NCATS).

Molecules are shown by their SMILES. “And” between values parts separate entries of the source, which are not always exact repeats. Identical values can stand only once. Inconclusive results are not listed. A number with no mark means an inactive call. The source made the active and inactive calls. Calls come from the whole dose curve; as a rule, active = well fitted curve in the direction sought with a large enough effect; inconclusive = small, poorly fitted or top-dose-only effect, or another doubt; inactive = no such curve, though single readings can be large or run the other way.
% is set by controls: 0 for no effect and ±100 for the full control effect; potency is the fitted concentration of half-maximal effect.

This test can be described thus: qHTS Assay for Identifying Gametocytocidal Compounds (AID 743244).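 For max response: actives lower the fluorescent signal which means gametocytes are killed.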 The note with it: P. falciparum 3D7 stage III-V gametocytes, alamarBlue, 72 h; max response: active compounds read low. Put shortly: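 Fluorescence at Ex 525/Em 598 nm, recorded 24 h after alamarBlue addition, reports residual metabolic activity of 3D7 gametocytes (stages III–V) following 72 h compound exposure at 37 °C, 5% CO2.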
Take `COc1ccc(C2NC(=S)N3C(c4ccc(OC)c(OC)c4)NC(=S)N23)cc1OC` (stereo not drawn): the Potency is 2.3 nM (active).
Regarding `O=C(Cn1cnnn1)N[C@@H]1C(=O)N2C(C(=O)O)=C(CSc3nncs3)CS[C@H]12`, the max response was 1.4% and 3.1%.
In the case of `CN(C(=O)CO)c1c(I)c(C(=O)NCC(O)CO)c(I)c(C(=O)NCC(O)CO)c1I` (stereo not drawn), the max response was -2.64%.
Take `O=C1O[C@H]2[C@H](O)[C@@H]1OC(O)[C@H]2O` (stereo partly drawn): the max response is -4.25%.
`CC(CC(c1ccccc1)c1ccccc1)NC(C)(C)C` (stereo not drawn): the max response was -8.24%.
Consider `COc1cc2[nH]c(C)c(CCN3CCN(c4ccccc4)CC3)c2cc1OC`, for which the max response was 16.1%.
`C/C(=C(\CCOC(=O)c1ccccc1)SS/C(CCOC(=O)c1ccccc1)=C(/C)N(C=O)Cc1cnc(C)nc1N)N(C=O)Cc1cnc(C)nc1N`: the max response is 9.71%.
On the same count and under the same terms, with `CN[C@@H]1CCc2[nH]c3ccc(C(N)=O)cc3c2C1` the figure was -0.658%.
Regarding `CCCCCCCCCCCCCCCC(=O)OC/C=C(C)/C=C/C=C(C)/C=C/C1=C(C)CCCC1(C)C`, the max response is -4.83%.
Regarding `Cc1cc(Nc2ccccc2C(=O)O)ccc1Cl`, the max response is -23.6%.
Regarding `O=C(O)c1cccc(/C=C2/C[C@@H]3[C@@H](/C=C/[C@@H](O)C4CCCCC4)[C@H](O)C[C@@H]3O2)c1`, the max response was -5.6%.
For the molecule `O=C1O[C@@H]2[C@@H](O)[C@H](O)O[C@@H]2[C@H]1O`, the max response was 3.86%.
With `CC(C)(C)NC(=O)[C@H]1CC[C@H]2[C@@H]3CC=C4C=C(C(=O)O)CC[C@]4(C)[C@H]3CC[C@]12C`, the max response was -20.3%.
